Inconclusive results are not listed. Calls of active or inactive are those of the source. Calls follow the shape of the dose curve; as a rule, active = well fitted inhibition curve with a large enough effect; inconclusive = small, poorly fitted or top-dose-only effect; inactive = flat fitted curve, though single readings scatter.
These molecules were tested on CRL-7250 (assay: Cytotoxic Profiling of Annotated Libraries Using Quantitative High-Throughput Screening (AID 1296008; also: nearly all actives have a fitted effect of over 60% in size)). Conditions: Five cell lines viability, CellTiter-Glo ATP luminescence, 48-72 h; max response: hits give low values.
In short: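 Cells exposed to compounds for 48 or 72 hr at 37 degrees Celsius. Viability read as ATP-coupled luminescence with CellTiter-Glo after 10 min at room temperature.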
`COc1cccc(C(=O)N2CCN(C(=O)COc3cccc(C)c3)CC2)c1OC` was tested, and the outcome was “inactive”.
In the case of `COc1ccc2nc(S(=O)(=O)Cc3ncc(C)c(OC)c3C)[nH]c2c1`, the max response is reported as -21.3% (inactive).
In the case of `CC12CCC(OC3OC(CO)C(O)C(OC4OC(CO)C(O)C(O)C4O)C3O)CC1CCC1C2CCC2(C)/C(=C3/COC(=O)C3)CCC12O` (stereo not given), the max response is reported as -8.75% (inactive).
For `CC(C)(C)OC(=O)N1CCC(OCc2nc(-c3ccncc3)no2)CC1`, the max response was -15.9% (inactive).
With `CC(C)C(N)C(=O)OCCOCn1cnc2c(=O)[nH]c(N)nc21` (stereo not given) the max response was 2.37% (inactive).
For `CC(C)[C@H]1CC[C@@]2(O)COC(=O)[C@H]2[C@@H]1/C=C(\CO)C(=O)O`, the max response was -25.6% (inactive).
For `C[C@H](NC(c1cccc2[nH]c(=O)c(=O)[nH]c12)P(=O)(O)O)c1ccc(Br)cc1` (stereo not given in full), the max response was -1.1% (inactive).
With `C=CC1C(OC2OC(CO)C(O)C(O)C2O)OC=C(C(=O)OC)C1CC1CC(=O)CC(CCc2ccc(O)cc2)O1` (stereo not given) the max response was 3.27% (inactive).
With `Cc1cc(C(=O)Nc2cccc(C(=O)Nc3cccc(C(F)(F)F)c3)c2)on1` the max response was 4.99% (inactive).
In the case of `O=C(Nc1ccccc1)N1CCN(Cc2ccc3ccccc3n2)CC1`, the outcome is reported as “inactive”.
% is scaled to controls: 0 for no effect and ±100 for the full control effect.
